NCOA1 inh = human NCOA1 inhibition | Q15788 | HEK293 GAL4-SRC1 luciferase reporter, luminescence | inhibition, % at 3.6 µM | 360,000 tested, 0.12% active | AID 588354;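 active = inhibition above the campaign mean plus 3 SD, with each screening campaign given its own cutoff, cut at about 60% in these data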;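 note: 0% = DMSO treated cells and 100% = gossypol at 36 µM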
Shn3 3UTR inh = reduces Shn3 3'UTR luciferase signal in osteoblasts; Clone20 osteoblast Shn3 3'UTR firefly luciferase, 24 h; inhibition, % at 12.5 µM; 360,000 tested, 0.52% active; AID 588674;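 active = mean inhibition of at least 75% with every replicate also reaching 75%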;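 note: 0% = median of neutral control wells and 100% = pilot-screen positive control compound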
Gli-Sufu block = Gli-Sufu pathway antagonism. 340,000 tested, 0.74% active. AID 588413. Sufu-KO-LIGHT fibroblasts, Gli luciferase reporter luminescence. inhibition, % at 5 µM;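 active = inhibition above about 55%, limit read from the data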;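 note: 0% = DMSO-treated cells and 100% = wells with medium but no cells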
NCOA2 inhibitor = human SRC2 (NCOA2) inhibition; Q15596; inhibition, % at 9 µM; 370,000 tested, 0.17% active; AID 651957; HEK293 GAL4-SRC2 luciferase reporter, luminescence;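 active = inhibition above the mean inhibition of all tested compounds plus 3 SD, set per campaign, cut at about 52% in these data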;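 note: 0% = DMSO treated cells and 100% = cells given Gossypol at 36 µM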
LRH-1 inv ag = NR5A2 inverse agonism in reporter assay; inhibition, % at 3.6 µM; 360,000 tested, 0.13% active; O00482; AID 602396; HEK293T StAR-luciferase reporter, LRH-1 transfected, 24 h;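 active = inhibition above the mean inhibition of all tested compounds plus 3 SD, cut at about 73% in these data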;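 note: 0% = DMSO wells and 100% = reporter-only cells lacking LRH-1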
NCOA3 inh = inhibits human SRC3 coactivator; Q9Y6Q9; HEK293 GAL4-SRC3 luciferase reporter, luminescence; inhibition, % at 3.6 µM; 360,000 tested, 0.17% active; AID 588352;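 active = inhibition above a per-campaign cutoff, the mean of all compounds plus 3 SD, cut at about 60% in these data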;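 note: 0% = DMSO-treated cells and 100% = gossypol-treated cells at 36 µM; higher means less SRC3-driven luciferase light from the GAL4 reporter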
Target sequence (Q9Y6Q9 whole entry, looked up, the tested form may be a part): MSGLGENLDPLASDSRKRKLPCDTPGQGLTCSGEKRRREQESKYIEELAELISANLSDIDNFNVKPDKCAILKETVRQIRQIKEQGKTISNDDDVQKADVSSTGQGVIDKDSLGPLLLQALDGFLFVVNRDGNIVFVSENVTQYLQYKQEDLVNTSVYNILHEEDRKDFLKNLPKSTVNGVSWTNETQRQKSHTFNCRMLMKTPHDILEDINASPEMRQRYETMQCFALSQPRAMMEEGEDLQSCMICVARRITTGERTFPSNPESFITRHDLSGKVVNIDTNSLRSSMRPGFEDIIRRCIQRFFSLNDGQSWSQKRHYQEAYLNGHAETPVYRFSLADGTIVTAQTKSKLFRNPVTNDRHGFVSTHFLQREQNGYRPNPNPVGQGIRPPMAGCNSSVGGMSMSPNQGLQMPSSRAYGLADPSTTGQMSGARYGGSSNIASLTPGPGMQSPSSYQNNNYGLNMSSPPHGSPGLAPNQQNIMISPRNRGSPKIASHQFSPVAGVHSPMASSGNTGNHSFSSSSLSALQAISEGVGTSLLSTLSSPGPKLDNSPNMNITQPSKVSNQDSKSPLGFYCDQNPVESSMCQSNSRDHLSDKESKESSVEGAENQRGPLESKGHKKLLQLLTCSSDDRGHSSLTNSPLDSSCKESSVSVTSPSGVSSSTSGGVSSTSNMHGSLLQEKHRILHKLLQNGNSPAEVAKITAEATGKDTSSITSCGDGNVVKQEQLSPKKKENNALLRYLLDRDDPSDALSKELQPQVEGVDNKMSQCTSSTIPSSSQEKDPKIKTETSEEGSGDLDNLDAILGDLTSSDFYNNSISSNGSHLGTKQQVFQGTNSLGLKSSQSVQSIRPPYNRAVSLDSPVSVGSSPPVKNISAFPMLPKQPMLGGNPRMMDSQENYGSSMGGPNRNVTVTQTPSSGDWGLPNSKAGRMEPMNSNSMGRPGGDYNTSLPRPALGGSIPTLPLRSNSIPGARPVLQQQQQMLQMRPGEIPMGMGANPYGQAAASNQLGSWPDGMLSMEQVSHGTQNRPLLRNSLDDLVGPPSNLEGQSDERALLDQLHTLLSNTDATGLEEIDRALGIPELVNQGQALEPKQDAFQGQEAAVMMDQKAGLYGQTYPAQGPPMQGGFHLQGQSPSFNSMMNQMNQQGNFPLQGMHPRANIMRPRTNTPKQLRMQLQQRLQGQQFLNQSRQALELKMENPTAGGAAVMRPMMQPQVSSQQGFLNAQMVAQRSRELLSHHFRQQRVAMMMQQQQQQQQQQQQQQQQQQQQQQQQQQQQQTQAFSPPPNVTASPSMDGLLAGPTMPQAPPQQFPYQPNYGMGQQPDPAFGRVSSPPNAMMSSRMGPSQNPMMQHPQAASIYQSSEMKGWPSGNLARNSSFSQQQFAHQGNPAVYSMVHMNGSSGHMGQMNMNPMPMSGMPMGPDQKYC
Gli-Sufu confirm = Gli-SUFU antagonism confirmation, single concentration. shares compounds with Gli-Sufu block. Sufu-KO-LIGHT cells, Gli luciferase reporter, luminescence. inhibition, % at 5 µM. 2,500 tested, 40% active;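 active = mean inhibition at 5 µM reaching about 45%, limit read from the data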;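 note: plate controls were DMSO-treated cells for no effect and wells lacking cells for full effect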
SufuKO cytotox = cytotoxic in Gli-SUFU antagonist counter-screen | shares compounds with Gli-Sufu block | Sufu-KO-LIGHT cells cytotoxicity, ATP luminescence | cytotoxicity, % at 5 µM | 2,500 tested, 32% active;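 active = mean cytotoxicity at 5 µM above about 25%, limit read from the data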;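 note: cells exposed to compound overnight for roughly 16 to 18 hours; plate controls were DMSO wells with cells for no effect and medium without cells for full effect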
Wnt3a cs = Wnt3a reporter inhibition counter-screen; shares compounds with Gli-Sufu block; Wnt-LIGHT cells, Wnt3a-driven luciferase reporter, luminescence; inhibition, % at 6.25 µM; 2,500 tested, 20% active;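 active = mean inhibition above about 25%, limit read from the data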
Starred values were filed as active, the others as inactive; ? = inconclusive; / = not tested or not shown. Hits are enriched below; roughly 1.1% of the tested compounds scored in any of these assays.

SMILES	NCOA1 inh	Shn3 3UTR inh	Gli-Sufu block	NCOA2 inhibitor	LRH-1 inv ag	NCOA3 inh	Gli-Sufu confirm	SufuKO cytotox	Wnt3a cs
Cc1cc(C(=O)COC(=O)c2cccnc2Cl)c(C)n1CC1CCCO1 (stereo unspecified)	58	56	41	47	41	61	/	/	/
CN(C)S(=O)(=O)c1ccc2oc(SCC(N)=O)nc2c1	9	4	67*	-3	11	15	12	7	-3
C#CC[N+](C)(C)CCCCCCCC	8	12	21	15	2	11	/	/	/
COc1ccc(CN2CCC(CNC(=O)Nc3ccc(Cl)cc3)CC2)cc1	/	/	/	10	/	/	/	/	/
COc1cc(OC)c(CN2CCC(Cc3ccccc3)CC2)cc1Br	4	-7	53	5	9	4	23	21	-36
CC(=NNC(=S)N1CCCCC1)c1ccccn1	48	?	/	-29	54	25	/	/	/
COc1ccc2cc3[n+](cc2c1O)CCc1cc2c(cc1-3)OCO2	/	/	/	-7	1	/	/	/	/
Cc1ccc(-c2c[n+](Cc3ccc(Cl)cc3)c3n2CCC3)cc1	10	48	79*	-12	22	28	81*	33*	19
Cc1cc(F)ccc1S(=O)(=O)Nc1ccccc1C(=O)Nc1ncn[nH]1	7	6	-29	5	-13	-1	/	/	/
O=C(Nc1ccccc1)N1CCC(C(=O)N2CCCC(C(F)(F)F)C2)CC1 (stereo unspecified)	2	-2	92*	0	-20	-4	23	14	-47
COc1ccc(S(=O)(=O)/N=C2/C=CC(=O)C(C)=C2C)cc1	1	11	-5	/	-30	6	/	/	/
COc1ccc(NC2=Nc3ccccc3N3C2=Nc2c(c(C)nn2-c2ccc(C)cc2)C3c2cccnc2)cc1 (stereo unspecified)	-3	-3	-19	-14	-11	-5	/	/	/
COc1ccc(N(CC(=O)NC2CCCCCC2)S(=O)(=O)c2c(C)nn(C)c2C)cc1	4	7	51	-32	8	-4	9	-6	-34
O=C(NCCCN1CCN(c2ccc(F)cc2)CC1)Nc1ccccc1	/	/	/	14	/	/	/	/	/
CCc1c(C)sc2nc(C(C)C)nc(SCC(=O)N3CCc4ccccc4C3)c12	/	/	83*	17	/	/	85*	41*	13
Cn1cc(S(=O)(=O)N2CCc3ccccc32)cc1C(=O)NC(C)(C)C	17	89*	61*	20	31	20	58*	35*	13
COC(=O)C1CN(Cc2cn(Cc3ccc(Cl)cc3)nn2)CCS(=O)(=O)N1Cc1ccccc1 (stereo unspecified)	/	/	/	21	/	/	/	/	/
CC(NC(=O)c1ccccc1Cl)C1CC2CCC1C2 (stereo unspecified)	11	-8	6	-8	2	-11	/	/	/
CCC1(OC(=O)CN(C)C)C(=O)OCc2c1cc1n(c2=O)Cc2cc3c(N)cccc3nc2-1 (stereo unspecified)	48	-6	64*	/	85*	69*	63*	36*	-61
CC(=O)Nc1ccc(S(=O)(=O)N2C3CCCC2CC(NC(=O)C2CCCCC2)C3)cc1 (stereo unspecified)	-11	16	95*	-35	8	4	15	4	-38
C[C@@H]1COC(=O)[C@H](NC(=O)OCC2c3ccccc3-c3ccccc32)C/C=C\C[C@@H](CC(=O)N(CCO)Cc2ccccc2)C(=O)N1	4	26	55*	/	12	-21	48*	30*	-14
O=C(NNc1ccccn1)C(c1ccccc1)c1ccccc1	7	-5	0	1	-5	-8	/	/	/
CCCCOc1ccc(N2C(N)=NC(N)=NC23CCCCC3)cc1	1	40	59*	4	12	12	48*	13	-7
COc1ccc(C(=O)N(C)[C@H]2C[C@H]3c4[nH]c5cccc(-c6ccccc6)c5c4CCN3C[C@H]2[C@H](C)O)cc1	/	/	/	16	/	/	/	/	/
S=C(NCc1ccc(Cl)cc1)OC1CCC12CCC(c1ccccc1)CC2 (stereo unspecified)	/	/	/	16	/	/	/	/	/
SMILES	NCOA1 inh	Shn3 3UTR inh	Gli-Sufu block	NCOA2 inhibitor	LRH-1 inv ag	NCOA3 inh	Gli-Sufu confirm	SufuKO cytotox	Wnt3a cs
COC(=O)c1ccc(Cn2ccc3ccc(-c4ccc5ccn(C(=O)c6cccc(OC)c6)c5c4)cc32)cc1	/	/	/	-5	/	/	/	/	/
c1ccc(-c2c[n+]3c(n2-c2ccccc2)CCC3)cc1	-22	53	60*	13	10	12	69*	19	17
Cc1ccc(-n2c(COc3ccccc3)nnc2SCC(=O)Nc2ccccc2-c2ccccc2)cc1	/	/	/	-7	/	/	/	/	/
CC[C@H](C)[C@@H](C(=O)NCCCCCCCCCCC(=O)N1CCN(C(=O)OC(C)(C)C)CC1)n1cc(CCCCCNC(=O)OC(C)(C)C)nn1	9	89*	57*	24	9	21	68*	15	37*
CN(C)c1cc[n+](CC(=O)c2ccc(-c3ccccc3)cc2)cc1	35	73	88*	-3	86*	57	86*	38*	39*
CN1CCc2nc(NC(=O)c3cccc(OC(F)F)c3)sc2C1	-28	-13	68*	-24	-21	-18	10	11	-101
O=C(CNC(=O)c1ccccc1)N/N=C/c1cc(Br)ccc1O	19	?	-3	16	16	31	/	/	/
CCc1ccccc1NC(=S)N(CCCN1CCN(C)CC1)Cc1cccs1	0	6	54	5	10	19	17	4	14
O=C1c2cccnc2-c2ncccc21	-4	-20	-1	-17	10	25	/	/	/
CSc1nnc(-c2ccc([N+](=O)[O-])cc2)o1	-4	-3	93*	-7	13	6	24	0	1
CCN1/C(=C2\SC(=S)N(Cc3ccccc3)C2=O)Sc2ccccc21	-2	1	5	-22	-14	-9	/	/	/
Cn1nc(C(C)(C)C)cc1C(=O)NCc1ccc(N2CCCC2=O)cc1	15	60	81*	18	35	38	77*	36*	42*
Cc1nc(Nc2ccc(F)cc2)nc(Nc2ccc(F)cc2)c1[N+](=O)[O-]	-6	-2	53	-47	2	6	13	-2	42*
COc1cc(CNCc2cc(OC)ccc2OC)cc(OC)c1	12	19	57*	-11	-4	-5	14	10	-2
Cc1ccc(-c2c[n+](Cc3cccc(Cl)c3)c3n2CCC3)cc1	16	47	79*	11	24	34	82*	36*	19
COc1cc2ccc(=O)oc2c(O[C@@H]2O[C@H](CO)[C@@H](O)[C@H](O)[C@H]2O)c1O	-19	6	3	-25	6	8	22	6	-4
